Screening data (PubChem BioAssay)
esBAF inh – SWI/SNF esBAF complex inhibition. mouse ES cells, Bmi1-luciferase knock-in reporter, 24 h; 100% = twice the neutral-well signal. reporter increase, % at 12.5 µM. 350,000 compounds, 2% hits; in the data active means activation above about 40%; inconclusive means no clear call, values can overlap the other calls;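 further: 0% = median of the plate's neutral control wells and 100% = double that signal; a rise in the Bmi1 reporter signal indicates esBAF inhibition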
TRPM1 prom inh – inhibitors of MITF-driven TRPM1 promoter in melanoma cells; 330,000 compounds, 0.83% hits; inhibition, % at 12.5 µM; SK-MEL-5 TRPM1 promoter luciferase, 24 h;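 active means mean inhibition across replicates of 60% or more, whatever share of single replicates reaches that level; inconclusive means some that reach 60%, reason not given; inactive means mean inhibition across replicates below 60%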
EWS-Fli block – inhibitors of EWS/Fli oncoprotein transcriptional activity. A673 NR0B1-luciferase reporter, viability-normalised. inhibition, % at 12.6 µM. 350,000 compounds, 0.67% hits;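 active means mean inhibition of at least 50% after viability correction, with every replicate also passing that limit; inconclusive means mean reaches 50% but only one of two replicates passes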;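 further: firefly luciferase signal divided by Alamar Blue viability fluorescence both relative to DMSO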
Wnt act – activators of Wnt/beta-catenin signaling; activation, % at 9.35 µM; 300,000 compounds, 1.2% hits; AID 743398; Wnt/beta-catenin reporter cell assay, activator, plate reader; in the data active means activation above about 30%, passing the limit was not always enough; inconclusive means no clear call, values can overlap the other calls;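 further: 0% = neutral control wells and 100% = positive control wells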
PAX8 reporter – PAX8 transcriptional activity inhibition; RMG-I TPO-luciferase reporter, SteadyGlo, 24 h; inhibition, % at 12.6 µM; 360,000 compounds, 1.2% hits; AID 652154;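 active means mean replicate inhibition at least 60% with every replicate also reaching 60%; inconclusive means only one of the two criteria is met; inactive means mean below 60% and not all replicates reaching 60%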;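 further: luciferase light reporting Pax8 driven TPO promoter activity; plate controls were median of neutral control wells for no effect and mitoxantrone controls for full effect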
MITF TRPM1 HTS – activators of MITF-driven TRPM1 promoter activity in SK-MEL-5 cells; AID 588334; SK-MEL-5 TRPM1-promoter luciferase, 24 h; % of positive control, neutral wells = 0; activation, % at 12.5 µM; 300,000 compounds, 0.75% hits;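 active means mean activation of at least 80% with every replicate also reaching 80%; inconclusive means mean reaches 80% but some replicate falls short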;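 further: 0% = neutral control wells and 100% = parthenolide positive control wells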
* = called active by the depositor; ? = inconclusive; / = no result given; ! = not active in a repeat. An excerpt weighted towards active compounds, which were near 4% of everything screened.

SMILES | esBAF inh | TRPM1 prom inh | EWS-Fli block | Wnt act | PAX8 reporter | MITF TRPM1 HTS
COc1ccc2c(COC(=O)CCS(=O)(=O)c3ccccc3)cc(=O)oc2c1 | / | 6 | / | / | / | -2
Oc1ccccc1N=Nc1nc(-c2ccccc2)c(-c2ccccc2)[nH]1 | -57 | 80* | / | / | / | -80
Cc1cccn2c(=O)c3cc(C(=O)N4CCCC(C)C4)sc3nc12 (centres undefined) | 23 | -25 | -63 | 5 | -9 | 24
CCn1c(O)c(/C=N/n2cnnc2)sc1=S | -8 | -2 | / | / | / | 1
CCOC(=O)/C=c1\s/c(=C\c2ccc3cc(OC)ccc3c2)c(=O)n1CC(=O)NCC1CCCO1 (centres undefined) | / | 68* | / | / | / | -67
CC(C)NC(=O)N1C[C@@H]2[C@H](c3ccccc31)[C@H](CO)N2Cc1ccc(Cl)cc1 | -5 | / | 10 | / | 11 | /
Cc1nc(-c2noc(-c3cccc(Cl)c3)n2)c(C(F)(F)F)o1 | / | -26 | -57 | 27 | -45 | /
CO[C@H]1CC[C@H]2CCN(C)C(=O)CCCN(C)C(=O)c3cc(C#N)ccc3OC[C@@H]1O2 | -1 | / | 3 | / | -4 | /
CO[C@H]1CN(C)C(=O)c2ccc(NC(=O)C3CCC3)cc2OC[C@H](C)N(Cc2ccncc2)C[C@H]1C | -3 | / | -1 | / | 7 | /
COc1ccc(Cc2nc3ccc(C(=O)N4CCC(C(N)=O)CC4)cc3o2)cc1 | -10 | / | 0 | -5 | -9 | /
Cc1ccc(CNC(=O)c2ccc([N+](=O)[O-])o2)cc1 | 7 | 51 | / | 3 | 17 | -50
COc1cc(C(=O)N2CCN(c3cc(Cl)ccc3Cl)CC2)cc(OC)c1OC | -6 | 5 | 60* | -13 | 16 | -10
C[C@@H]1CN([C@H](C)CO)C(=O)Cc2cc(NC(=O)C3CC3)ccc2O[C@H]1CN(C)CC1CC1 | 5 | / | 0 | / | -10 | /
CCOc1ccc(C2=Nc3ccccc3C(c3ccc(N4CCOCC4)cc3)=NN2)cc1 | 50* | -26 | / | / | / | /
CC(C)NC(=O)Nc1ccc2c(c1)C(=O)N(C)[C@@H]1CC[C@@H](CC(=O)Nc3ccccc3)O[C@H]1CO2 | -1 | / | -9 | / | 9 | /
CCOc1ccc(N/C(C)=C/C(=O)c2ccc3c(c2)OCCO3)cc1 | / | -58 | -90 | 47* | -92 | 61
COc1cccc(-c2ccc3c(c2)[C@H]2[C@H](CCN2C(=O)Cc2ccccc2)[C@@H](CO)N3)c1 | 6 | / | 12 | / | 20 | /
C[C@@H]1CN([C@H](C)CO)C(=O)c2cc(NS(=O)(=O)c3ccccc3)ccc2O[C@@H](C)CCCCO[C@@H]1CN(C)Cc1ccc(Cl)c(Cl)c1 | -17 | / | 16 | -5 | 102*! | /
CCOC(=O)C1CCCN(C(=O)/C=C/c2ccccc2)CC1 (centres undefined) | -8 | / | 3 | / | -21 | /
CN1C(=O)c2cc(NC(=O)NC3CCCC3)ccc2OC[C@H]2O[C@@H](CC(=O)O)CC[C@@H]21 | 0 | / | 3 | / | -8 | /
CC(=O)Nc1nc(C)c(-c2csc(Nc3ccccn3)n2)s1 | / | -13 | -107 | 52*! | -1 | 13
Cc1cc(C)c2nc(N3CCCC(C(=O)NCCCN4CCOCC4)C3)sc2c1 (centres undefined) | / | -32 | / | 1 | -137 | 37
O=C(Nc1ccc2c(c1)OCO2)c1cc(Cl)ccn1 | 44* | -57 | -40 | -1 | -275 | 57
O=C1c2c(O)ccc(O)c2C(=O)c2c(NCCNCCO)ccc(NCCNCCO)c21 | -83 | 95* | 40 | -24 | 106*! | -85
CCOc1ccc(Cc2nc(-c3nonc3N)no2)cc1OCC | / | -3 | / | / | / | 1
SMILES | esBAF inh | TRPM1 prom inh | EWS-Fli block | Wnt act | PAX8 reporter | MITF TRPM1 HTS
CCS(=O)(=O)c1ccc2oc(Nc3ccccc3Br)nc2c1 | / | -92 | -102 | 36* | -36 | 100*
Cc1ccc(C(=O)c2cc([N+](=O)[O-])ccc2N2CCCCC2)c(C)c1 | / | 31 | 48 | -15 | 89* | -28
O=C(O)c1cc(/C=C/c2ccc(N3CCOCC3)cc2)nc2ccccc12 | / | -5 | -5 | 3 | -9 | 6
CO[C@H]1CN(C)C(=O)c2ccc(NC(=O)c3ccno3)cc2OC[C@H](C)NC[C@@H]1C | 1 | / | -10 | / | 3 | /
Cc1cc(O)c(C(=O)/C=C/c2ccc(Cl)cc2)c(=O)o1 | 30 | -10 | -29 | 15 | -74 | /
COc1ccc2c(c1)CC/C(=C\Nc1ccc3c(c1)OCO3)C2=O | 53* | -78 | -99 | 26 | / | ?
COc1ccc(-c2ccccc2C2Cc3nnccc3CN2)cc1 (centres undefined) | / | / | -4 | -2 | 72* | /
CCOc1ccccc1C=NNc1ccc([N+](=O)[O-])cn1 | -6 | 11 | -16 | -2 | -6 | -7
